Only some compounds are listed: those with a hit (about 21% of all), similar ones and a draw of the others.
AMA1-RON2 inh – qHTS for Inhibitors of AMA1-RON; Towards Development of Antimalarial Drug Lead: Primary Screen; AlphaScreen AMA1-biotinylated RON2 peptide binding; Plasmodium falciparum AMA1 (3D7) - RON2 peptide interaction; 0.2% of 360,000 active; Potency, µM (titrated, usually from 58.2 µM), for the others: at the top dose activity change, negative = inhibition, usual class: inhibitors;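 also: potency is read from the fitted curve at half-maximal effect; 0% = vehicle wells and -100% = peptide control; nearly all actives have a fitted effect of over 45% in size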
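AMA1 (3D7) with his tag at 25 nM final met compounds first, then biotinylated RON2 peptide at 25 nM; detection used donor plus acceptor beads, 10 µg/mL apiece, read by AlphaScreen after 30 min at room temperature.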
HCV inh – qHTS Assay for Inhibitors of Hepatitis C Virus (HCV). Huh7.5.1 HCVcc-Cre infection, luciferase reporter, 44 h. Potency, µM (series often up to 41.8 µM), without a hit: at the top dose activity change, negative = inhibition, actives largely listed as inhibitors. 3.4% of 340,000 active. AID 651820, 2012; also: potency is read from the fitted curve at half-maximal effect; % is scaled to controls: 0 for no effect and ±100 for the full control effect
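1,000 cells/well; 4 h culture; + compound; + HCVcc-Cre (~0.5 moi); 44 h; luciferase substrate, RT 15 min; read 15 sec.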
Pf growth 96h – Primary qHTS for delayed death inhibitors of the malarial parasite plastid, 96 hour incubation; AID 504834, 2011; Potency, µM (highest dose often 28.7 µM), inactives show at the top dose activity change, negative = inhibition, hits mostly inhibitors; P. falciparum luciferase reporter growth, 96 h; 6.9% of 320,000 active; also: potency is read from the fitted curve at half-maximal effect; % is scaled to controls: 0 for no effect and ±100 for the full control effect
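Delayed-death screen, second-generation endpoint: infected erythrocytes, 2% hematocrit, 0.05% parasitemia final; 96 hours at 37 C, 5% CO2; luciferase detection reagent; luminescence decrease equals reduced growth.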
CHX counter – Cycloheximide Counterscreen for Small Molecule Inhibitors of Shiga Toxin; cell reporter, cycloheximide protein synthesis inhibition counterscreen; max response, %; 12% of 300,000 active; in the data active = max response mostly above about 13%, no sharp cut-off; inactive = mostly below about 14%; also: read at 38.3 µM for the half of the compounds with a filed dose; 0% is about no effect
Shiga inhibitor – A qHTS for Small Molecule Inhibitors of Shiga Toxin; inhibition, % at 38.7 µM; 9.2% of 290,000 active; AID 2315, 2010; Vero cells, Shiga toxin protein synthesis inhibition reporter; in the data active = inhibition mostly above about 28%, no sharp cut-off; inactive = mostly below about 43%; also: 0% is about no effect
Pf growth 48h – Primary qHTS for delayed death inhibitors of the malarial parasite plastid, 48 hour incubation; P. falciparum luciferase growth in erythrocytes, 48 h; Potency, µM (series often up to 28.7 µM), without a hit: top-dose activity change, negative = inhibition, most hits filed as inhibitors; 5.9% of 310,000 active; AID 504832, 2011; also: potency is read from the fitted curve at half-maximal effect; % is scaled to controls: 0 for no effect and ±100 for the full control effect
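Growth was read as firefly luciferase luminescence after a 48 h, 37 C, 5% CO2 exposure of compounds to reporter-bearing P. falciparum cultures (0.1% parasitemia, 2% hematocrit final) in Albumax-supplemented RPMI 1640.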
Active calls of the source: *; ? = inconclusive; . = no result given; [ ] = another dose, or the depositor's remark. Unless noted, calls follow the shape of the dose curve; as a rule, active = well fitted curve in the direction sought with a large enough effect; inconclusive = small, poorly fitted or top-dose-only effect, or another doubt; inactive = no such curve, though single readings can be large; an effect the other way counts as inactive or inconclusive.

SMILES	AMA1-RON2 inh	HCV inh	Pf growth 96h	CHX counter	Shiga inhibitor	Pf growth 48h
Cc1cc(Nc2ccc3c(c2)OCCO3)n2nc(C)nc2n1	-3%	7%	105%	-4	4	.
CC(C)CNC(=O)c1c(N)n(/N=C/c2cccnc2)c2nc3ccccc3nc12	.	7%	3.3µM*	-4	-29	6%
O=C(CN1C(=O)CCSc2ccccc21)Nc1ccc2c(c1)OCO2	0%	-9%	.	-2	-30	?
O=C(c1cccs1)N1CCc2c([nH]c3ccccc23)C1c1ccc(Cl)cc1 (centres undefined)	-13%	?	10µM*	-5	2	10µM*
CC(=O)N1CCN(C(C(=O)Nc2c(C)cccc2C)c2cccc(F)c2)CC1 (centres undefined)	8%	.	.	.	.	.
CCOC(=O)c1csc(NC(=O)c2ccc(OC)c(OC)c2)n1	-1%	?	.	-3	-4	67%
Nc1cc(N)nc(SCC(=O)NNC(=O)Cc2ccccc2)n1	43%	27%	21%	2	-17	0%
CCOc1ccccc1NC(=O)COC(=O)c1c(CC)noc1C	-9%	?	17%	.	.	3%
OCCC1CN(Cc2ccc(F)cc2)CCN1CCc1ccccc1 (centres undefined)	16%	-15%	?	-2	19	?
Clc1cccc(CNc2ccn3nc(-c4cccc(Cl)c4)cc3n2)c1	17%	.	.	.	.	.
COc1cc2c(cc1OC)CN(CC(=O)NC(=O)NCc1ccccc1)CC2	4%	-2%	?	2	-11	9.3µM*
COc1ccc(C(=O)NCc2c(C)nn(Cc3ccccc3)c2C)cc1S(=O)(=O)N1CCOCC1	14%	?	?	.	.	?
COC(=O)c1ccc(-c2ccc(F)cc2)nc1C	-13%	10%	98%	112*	73*	218%
CCCNC(=O)OCCC12CC3CC(CC(C3)C1)C2	27%	11%	67%	59*	25*	18%
COc1ccc(C[C@H]2CN3C(=NC[C@H]3Cc3ccccc3)N2CCNC(=O)c2ccc(C)c(Br)c2)cc1	-8%	-14%	1.7µM*	-7	-13	5.2µM*
COc1ccc(S(=O)(=O)NCCc2c(C)nn(C)c2Oc2ccccc2)cc1	3%	?	?	5	9	?
CN(C(=O)Nc1ccc(F)cc1)[C@H]1C[C@H]2c3[nH]c4ccccc4c3CCN2C(=O)[C@H]1CO	-4%	.	.	.	.	.
Cc1ccc2c(c1)nnn2C1CCN(CC(=O)Nc2ccccc2N2CCOCC2)CC1	0%	?	37%	-2	-5	2.1µM*
Clc1cccc(CN2CCN(c3ncccn3)CC2)c1Cl	-22%	-13%	13µM*	-2	14	19%
Cc1cccc2cc(CN(Cc3cccs3)Cc3nnnn3Cc3ccccc3)c(=O)[nH]c12	-1%	10µM*	-1%[5.75 µM]	-5	-10	?
CC(OC(=O)C1CC1)C(=O)Nc1cc(C(F)(F)F)ccc1Cl (centres undefined)	30%	-16%	-34%[5.75 µM]	-3	3	-4%
COc1ccc(OC)c(NC(=O)C2(C)CCN2CCOc2ccccc2)c1 (centres undefined)	3%	.	.	.	.	.
CCn1c(C)nc2cc(NC(=O)Nc3cccc(C(C)=O)c3)ccc21	3%	-23%	-5%	21*	46	-8%[0.00184 µM]
O=C(O)c1ccc(N/N=C/c2cc3ccccc3nc2Cl)cc1	-14%	15%	207%	38*	84*	185%
C/C(=N\NC(=O)c1csc(C)c1C)c1ccc(C)s1	17%	-10%	-15%	38*	38*	93%
SMILES	AMA1-RON2 inh	HCV inh	Pf growth 96h	CHX counter	Shiga inhibitor	Pf growth 48h
O=C(NCc1cccs1)c1ccc2c(c1)OCCO2	-6%	4%	3%	37*	22	58%
CC(=O)Nc1ccc(NC(=O)c2c(C)nn(Cc3ccccc3Cl)c2C)cc1	16%	10%	-17%	-4	-6	-8%
CC(=O)c1ccccc1OCC(O)CN1CCN(CCN2C(=O)c3cccc4cccc(c34)C2=O)CC1 (centres undefined)	-7%	10µM*	10%	-4	10	?
CC(C)CN1CCC(=O)N(CCOc2ccccc2)CC1	1%	10%	7%	28*	28*	61%
CCOC(=O)C1CCN(C(=O)C2CCC(=O)N(Cc3cccc(C(F)(F)F)c3)C2)CC1 (centres undefined)	-3%	?	31%	14*	32	5%
COc1ccc(-c2csc(NC(=O)CSc3nc(C)nc4sc(C(=O)O)c(C)c34)n2)cc1	-4%	6%	?	-2	2	?
COc1ccc(CNCc2ccncc2)cc1OC	9%	9%	10µM*	2	-7	?
CC(=O)c1sc(NC(=O)COc2ccc([N+](=O)[O-])cc2)nc1C	-4%	6%	15µM*	3	-1	16%
O=C(COc1ccc(/C=C\[N+](=O)[O-])cc1)N1CCOCC1	-7%	15%	92%	-1	-5	?
COc1ccc(/C=N\NC(=O)c2cccc(Br)c2)c(OC)c1	0%	9%	-4%	-1	-6	-15%
Oc1cccc2ccc(/C=C/c3ccccc3Br)nc12	42%	?	?	62*	83*	0%
CCCCn1c(N)c(N(CCC(C)C)C(=O)c2ccc(C)c(S(=O)(=O)N3CCOCC3)c2)c(=O)[nH]c1=O	0%	17%	12%	.	.	-2%
CCCC(=O)N1CCN(c2ccc(NC(=S)NC(=O)c3cccc(C)c3)cc2)CC1	-6%	7.1µM*	36%	-3	-7	?
CCc1nnc(NC(=O)C(C)C)s1	-2%	13%	14%	-4	-9	.
COc1ccccc1/C=C/c1nc2ccccc2c(=O)o1	-5%	17%	.	.	.	.
Cn1cc(C(=O)c2ccccc2)cc1-c1nc2ccccc2n1C	-4%	?	?	13*	31	-29%
CCn1cc(C(=O)O)c(=O)c2ccc(C)nc21	4%	0%[8.37 µM]	5%	-3	8	5%
CCC(=O)O[C@@H]1CC(=O)O[C@H](C)CC=CC=C[C@@H](O)[C@H](C)C[C@H](CC=O)[C@H](O[C@H]2O[C@H](C)[C@@H](O[C@H]3C[C@@](C)(O)[C@@H](OC(=O)CC)[C@H](C)O3)[C@H](N(C)C)[C@H]2O)[C@H]1OC	.	.	0.83µM*	-7	-7	?
Nn1c(COc2ccccc2)nc2ccccc2c1=O	6%	14%	-2%	48*	57*	99%
CCn1ccc(C(=O)Nc2ccc(N(C)C(C)=O)cc2)n1	4%	6%	86%	23*	45*	80%
O=C(Cn1cc(C(=O)c2ccco2)c2ccccc21)NCc1ccco1	-36%	-23%	3%	18	20	-10%
CCOC(=O)c1cc2sc(C)cc2n1C(C)C(=O)OCC (centres undefined)	0%	-1%	0.83µM*	-2	-5	24%

Compound activity deposited in PubChem BioAssay by National Center for Advancing Translational Sciences (NCATS).
